# Data taken from ChEMBL document CHEMBL2218924, “A broad activity screen in support of a chemogenomic map for kinase signalling research and drug discovery” (Biochem J, 2013).
# Molecular target: Dual specificity mitogen-activated protein kinase kinase 1 (Homo sapiens) (UniProt Q02750)
# Details: at 1 µM
# Sequence of Dual specificity mitogen-activated protein kinase kinase 1 (Homo sapiens) (Q02750 whole entry): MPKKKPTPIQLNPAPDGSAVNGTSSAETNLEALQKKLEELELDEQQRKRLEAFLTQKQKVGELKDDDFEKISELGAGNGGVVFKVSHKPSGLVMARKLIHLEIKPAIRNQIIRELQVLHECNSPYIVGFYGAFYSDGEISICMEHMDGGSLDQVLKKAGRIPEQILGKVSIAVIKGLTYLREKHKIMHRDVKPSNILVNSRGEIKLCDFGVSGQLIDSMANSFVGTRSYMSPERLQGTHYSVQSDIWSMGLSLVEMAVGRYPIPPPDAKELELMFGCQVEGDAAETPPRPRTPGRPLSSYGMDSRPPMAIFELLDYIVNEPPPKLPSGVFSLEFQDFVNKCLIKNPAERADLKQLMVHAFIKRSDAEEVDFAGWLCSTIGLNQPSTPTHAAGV
row,SMILES,residual activity
1,Nc1n[nH]c2nc3ccccc3nc12,87%
2,Cn1sc(=O)n(Cc2ccccc2)c1=O,96%
3,O=C1Cc2c([nH]c3ccc([N+](=O)[O-])cc23)-c2ccccc2N1,103%
4,O=C(Nc1nc2ccccc2n1CCN1CCOCC1)c1cccc([N+](=O)[O-])c1,66%
5,Cc1cc(C)c(/C=C2\C(=O)Nc3ccccc32)[nH]1,41%
6,Cn1c2ccccc2c2c3c(c4c5ccccc5n(CCC#N)c4c21)CNC3=O,36%
7,COc1cc2c(cc1OC)-c1n[nH]c(Nc3cccc(F)c3)c1C2,108%
8,COc1ccc(Cl)cc1NC(=O)Nc1cc(C)nc2ccccc12,75%
9,CC(C)(C)c1nc2c3ccc(F)cc3c3c(=O)[nH]ccc3c2[nH]1,66%
10,NC(=O)Nc1sc(-c2ccc(F)cc2)cc1C(N)=O,44%

# Molecular target: Dual specificity mitogen-activated protein kinase kinase 1 (Homo sapiens) (UniProt Q02750)
# Details: at 10 µM
row,SMILES,residual activity
1,CN(C)S(=O)(=O)c1ccc2c(c1)/C(=C/c1cc3c([nH]1)CCCC3)C(=O)N2,83%
2,O=C1Cc2c([nH]c3ccc(Br)cc23)-c2ccccc2N1,82%
3,Nc1nccc(-c2c(-c3ccc(F)cc3)ncn2C2CCNCC2)n1,119%
4,Nc1n[nH]c2nc3ccccc3nc12,85%
5,O=C1Cc2c([nH]c3ccc([N+](=O)[O-])cc23)-c2ccccc2N1,129%
6,O=C(Nc1nc2ccccc2n1CCN1CCOCC1)c1cccc([N+](=O)[O-])c1,81%
7,Nc1ncnc2c1cnn2-c1ccccc1,79%
8,Cc1cc(C)c(/C=C2\C(=O)Nc3ccccc32)[nH]1,31%
9,Cn1c2ccccc2c2c3c(c4c5ccccc5n(CCC#N)c4c21)CNC3=O,34%
10,COc1ccc(Cl)cc1NC(=O)Nc1cc(C)nc2ccccc12,86%
11,CC(C)(C)c1nc2c3ccc(F)cc3c3c(=O)[nH]ccc3c2[nH]1,20%
12,O=c1c(-c2ccc(F)cc2)c(-c2ccncc2)[nH]n1-c1ccc(Cl)cc1,102%
13,NC(=O)Nc1sc(-c2ccc(F)cc2)cc1C(N)=O,34%

# Molecular target: Maternal embryonic leucine zipper kinase (Homo sapiens) (UniProt Q14680)
# Details: at 1 µM
# Sequence of Maternal embryonic leucine zipper kinase (Homo sapiens) (Q14680 whole entry, looked up): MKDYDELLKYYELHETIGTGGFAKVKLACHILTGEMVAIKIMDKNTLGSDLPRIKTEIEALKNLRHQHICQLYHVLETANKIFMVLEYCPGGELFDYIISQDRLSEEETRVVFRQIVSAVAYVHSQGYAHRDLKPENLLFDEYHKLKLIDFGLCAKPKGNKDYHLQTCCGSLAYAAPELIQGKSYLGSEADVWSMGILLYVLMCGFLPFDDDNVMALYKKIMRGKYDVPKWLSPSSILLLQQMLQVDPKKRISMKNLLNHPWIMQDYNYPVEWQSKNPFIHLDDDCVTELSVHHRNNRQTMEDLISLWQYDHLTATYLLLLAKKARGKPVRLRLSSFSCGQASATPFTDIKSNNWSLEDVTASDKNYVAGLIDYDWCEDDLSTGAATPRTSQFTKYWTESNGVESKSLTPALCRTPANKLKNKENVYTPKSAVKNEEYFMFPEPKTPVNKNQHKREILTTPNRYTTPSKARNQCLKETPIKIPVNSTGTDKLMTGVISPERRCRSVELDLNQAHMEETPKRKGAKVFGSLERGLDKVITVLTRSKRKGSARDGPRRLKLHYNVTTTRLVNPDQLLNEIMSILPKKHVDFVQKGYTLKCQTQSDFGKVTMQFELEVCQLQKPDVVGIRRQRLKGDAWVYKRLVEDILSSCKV
row,SMILES,residual activity
1,N#C/C(=C1/Nc2ccccc2S1)c1ccnc(NCCc2cccnc2)n1,74%
2,N#Cc1c(NC(=O)c2cccc3ccccc23)sc2c1CCCC2,87%
3,O=C1Cc2c([nH]c3ccc(Br)cc23)-c2ccccc2N1,89%
4,Nc1nccc(-c2c(-c3ccc(F)cc3)ncn2C2CCNCC2)n1,71%
5,O=S(=O)(NCCNC/C=C/c1ccc(Br)cc1)c1cccc2cnccc12,45%
6,Nc1n[nH]c2nc3ccccc3nc12,97%
7,Cn1sc(=O)n(Cc2ccccc2)c1=O,88%
8,O=S(=O)(c1cccc2cnccc12)N1CCCNCC1,75%
9,O=C1Cc2c([nH]c3ccc([N+](=O)[O-])cc23)-c2ccccc2N1,81%
10,O=C(Nc1nc2ccccc2n1CCN1CCOCC1)c1cccc([N+](=O)[O-])c1,65%
11,Nc1ncnc2c1cnn2-c1ccccc1,95%
12,Fc1ccc(-c2nc3n(c2-c2ccncc2)CCS3)cc1,89%
13,Cn1c2ccccc2c2c3c(c4c5ccccc5n(CCC#N)c4c21)CNC3=O,9%
14,CCOC(=O)c1c(C)[nH]c(/C=C2\C(=O)Nc3ccccc32)c1C,77%
15,COc1cc2c(cc1OC)-c1n[nH]c(Nc3cccc(F)c3)c1C2,47%
16,NC(=O)c1cccc(-c2cc(Nc3ccc(OC(F)(F)F)cc3)ncn2)c1,74%
17,N#C/C(=C\c1ccc(O)c(O)c1)C(=O)NCc1ccccc1,80%
18,COc1ccc(Cl)cc1NC(=O)Nc1cc(C)nc2ccccc12,88%
19,CC(C)(C)c1nc2c3ccc(F)cc3c3c(=O)[nH]ccc3c2[nH]1,2%
20,NC(=O)c1ccc(-c2nc(-c3ccc4c(c3)OCCO4)c(-c3ccccn3)[nH]2)cc1,73%
21,O=C1NC(=O)C(c2cn(CCCO)c3ncccc23)=C1c1cnccn1,78%
22,O=C(Nc1ccc(Cl)cc1)c1ccccc1NCc1ccncc1,75%
23,NC(=O)Nc1sc(-c2ccc(F)cc2)cc1C(N)=O,72%
24,Oc1cccc(-c2nc(N3CCOCC3)c3oc4ncccc4c3n2)c1,74%

# Molecular target: Maternal embryonic leucine zipper kinase (Homo sapiens) (UniProt Q14680)
# Details: at 10 µM
row,SMILES,residual activity
1,N#C/C(=C1/Nc2ccccc2S1)c1ccnc(NCCc2cccnc2)n1,50%
2,N#Cc1c(NC(=O)c2cccc3ccccc23)sc2c1CCCC2,91%
3,CN(C)S(=O)(=O)c1ccc2c(c1)/C(=C/c1cc3c([nH]1)CCCC3)C(=O)N2,95%
4,O=C1Cc2c([nH]c3ccc(Br)cc23)-c2ccccc2N1,68%
5,O=c1cc(N2CCOCC2)oc2c(-c3ccccc3)cccc12,72%
6,Nc1nccc(-c2c(-c3ccc(F)cc3)ncn2C2CCNCC2)n1,27%
7,O=S(=O)(NCCNC/C=C/c1ccc(Br)cc1)c1cccc2cnccc12,9%
8,Nc1n[nH]c2nc3ccccc3nc12,70%
9,Cn1sc(=O)n(Cc2ccccc2)c1=O,65%
10,O=S(=O)(c1cccc2cnccc12)N1CCCNCC1,16%
11,O=C1Cc2c([nH]c3ccc([N+](=O)[O-])cc23)-c2ccccc2N1,64%
12,O=C(Nc1nc2ccccc2n1CCN1CCOCC1)c1cccc([N+](=O)[O-])c1,45%
13,Nc1ncnc2c1cnn2-c1ccccc1,73%
14,Fc1ccc(-c2nc3n(c2-c2ccncc2)CCS3)cc1,82%
15,Cn1c2ccccc2c2c3c(c4c5ccccc5n(CCC#N)c4c21)CNC3=O,4%
16,CCOC(=O)c1c(C)[nH]c(/C=C2\C(=O)Nc3ccccc32)c1C,97%
17,COc1cc2c(cc1OC)-c1n[nH]c(Nc3cccc(F)c3)c1C2,11%
18,NC(=O)c1cccc(-c2cc(Nc3ccc(OC(F)(F)F)cc3)ncn2)c1,75%
19,N#C/C(=C\c1ccc(O)c(O)c1)C(=O)NCc1ccccc1,72%
20,COc1ccc(Cl)cc1NC(=O)Nc1cc(C)nc2ccccc12,89%
21,CC(C)(C)c1nc2c3ccc(F)cc3c3c(=O)[nH]ccc3c2[nH]1,2%
22,NC(=O)c1ccc(-c2nc(-c3ccc4c(c3)OCCO4)c(-c3ccccn3)[nH]2)cc1,70%
23,O=C1NC(=O)C(c2cn(CCCO)c3ncccc23)=C1c1cnccn1,68%
24,NC(=O)Nc1sc(-c2ccc(F)cc2)cc1C(N)=O,24%
25,Oc1cccc(-c2nc(N3CCOCC3)c3oc4ncccc4c3n2)c1,88%
